Screening data (PubChem)
Only some compounds are listed: those with a hit (about 2.2% of all), similar ones and a draw of the others.
KLF5 inh: suppresses KLF5 promoter-driven expression. DLD-1 KLF5 promoter-luciferase reporter, luminescence. inhibition, % at 5 µM. actives 0.23% (n = 290,000). AID 1700;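 active = inhibition above a per-plate limit of that plate's mean compound inhibition plus 3 SD, cut at about 60% in these data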;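 note: higher means less KLF5 promoter-driven luciferase light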
aSyn UTR inh: MLPCN primary screen, SNCA 5' untranslated region; alpha-synuclein 5'UTR reporter, inhibitor activity; inhibition, % (tested at 7.5 µM); actives 0.82% (n = 300,000); AID 1813; in the data active = inhibition above about 60%; inconclusive = no clear call, values can overlap the other calls;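 note: H4 neuroglioblastoma cells stably carrying SNCA 5'UTR luciferase fusion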
IEC-6 cytotox: counter-screen for KLF5 inhibitors: cytotoxicity in IEC-6 cells; IEC-6 cytotoxicity, luminescence viability; inhibition, % at 5 µM; actives 0.78% (n = 290,000); AID 1825; in the data active = inhibition above about 22%
APP 5UTR inh: APP translation inhibition; AID 1285; inhibition, % at 2 µM; actives 0.82% (n = 190,000); SH-SY5Y APP 5'UTR-luciferase reporter, luminescence;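 active = inhibition above a set limit, derived from the sample mean plus 3 SD, cut at about 45% in these data; inconclusive = one replicate passes the limit while the other fails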
Ba/F3 V617F tox: loss of viability in JAK2V617F-driven Ba/F3 cells | Ba/F3 EpoR-JAK2V617F viability, ATP luminescence | inhibition, % at 5.6 µM | actives 1.1% (n = 220,000);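 active = inhibition above the campaign mean plus 3 SD over all tested compounds, cut at about 24% in these data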;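 note: cytokine-independent growth of Ba/F3 cells driven by EpoR plus mutant JAK2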
BaF3 tox: counter-screen for JAK2V617F inhibitors: parental Ba/F3 viability inhibitors. inhibition, % at 5.6 µM. CellTiter-Glo ATP luminescence. actives 1.1% (n = 220,000);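 active = inhibition above a per-campaign cutoff, the mean inhibition of all tested compounds plus 3 SD, cut at about 27% in these data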
A number is an active result.

For C(#Cc1ccccc1)C[N+]1(CC#Cc2ccccc2)CCCC1 the results were KLF5 inh inactive, aSyn UTR inh inactive, IEC-6 cytotox inactive, APP 5UTR inh inactive, Ba/F3 V617F tox 87 and BaF3 tox 71.
CN1/C(=C/C(=S)NC(=O)C2(C)CC2(Cl)Cl)C(C)(C)c2ccccc21 (configuration not stated) was read as KLF5 inh inactive, aSyn UTR inh inactive, IEC-6 cytotox inactive, APP 5UTR inh inactive, Ba/F3 V617F tox inactive and BaF3 tox 58.
COc1nc(OC)nc(Oc2ccc(Cl)cc2[N+](=O)[O-])n1 was read as KLF5 inh inactive, aSyn UTR inh inactive, IEC-6 cytotox inactive, APP 5UTR inh inactive, Ba/F3 V617F tox inactive and BaF3 tox inactive.
For COc1cccc(-n2nc(C(N)=O)c(O)cc2=O)c1 the results were KLF5 inh inactive, aSyn UTR inh inactive, IEC-6 cytotox inactive, APP 5UTR inh inactive, Ba/F3 V617F tox inactive and BaF3 tox inactive.
Screening COC(=O)C1=C(NC(=O)c2ccc(C)cc2)CCS1 returned KLF5 inh inactive, aSyn UTR inh inactive, IEC-6 cytotox inactive, APP 5UTR inh inactive, Ba/F3 V617F tox inactive and BaF3 tox inactive.
`COc1ccc(-c2csc(NC(=O)c3ccccc3NS(=O)(=O)c3ccc(F)c(F)c3)n2)cc1` gave KLF5 inh 78, aSyn UTR inh 74, IEC-6 cytotox 58, APP 5UTR inh inactive, Ba/F3 V617F tox 100 and BaF3 tox 103.
For C=CCn1c(C)cc(C(=O)CN2NS(=O)(=O)c3ccccc3C2=O)c1C the results were KLF5 inh inactive, aSyn UTR inh inactive, IEC-6 cytotox inactive, APP 5UTR inh 85, Ba/F3 V617F tox inactive and BaF3 tox inactive.
c1csc(C2Nc3cccc4cccc(c34)N2)c1 was read as KLF5 inh inactive, aSyn UTR inh inactive, IEC-6 cytotox inactive, APP 5UTR inh inactive, Ba/F3 V617F tox inactive and BaF3 tox 33.
`COc1ccc(/C=C2\SC(=N)N(c3nccs3)C2=O)cc1OC` gave KLF5 inh inactive, aSyn UTR inh 65, IEC-6 cytotox inactive, APP 5UTR inh inactive, Ba/F3 V617F tox inactive and BaF3 tox inactive.
`CCCCCN(C(=O)NC(=O)NC(C)CC)S(C)(=O)=O` (configuration not stated) gave KLF5 inh inactive, aSyn UTR inh inactive, IEC-6 cytotox inactive, APP 5UTR inh inactive, Ba/F3 V617F tox inactive and BaF3 tox 89.0.
`CCCCN(C)S(=O)(=O)c1ccc(C(=O)Nc2nnc(-c3cccs3)o2)cc1` gave KLF5 inh inactive, aSyn UTR inh 81, IEC-6 cytotox inactive, APP 5UTR inh inactive, Ba/F3 V617F tox inactive and BaF3 tox inactive.
For CCCCCCOc1ccc(C(=O)NCCCn2ccnc2)cc1 the results were KLF5 inh inactive, aSyn UTR inh inactive, IEC-6 cytotox inactive, APP 5UTR inh inactive, Ba/F3 V617F tox inactive and BaF3 tox inactive.
For O=[N+]([O-])c1cc(/C=N/n2cnnc2)ccc1N1CCCC1 the results were KLF5 inh inactive, aSyn UTR inh 65.5, IEC-6 cytotox inactive, APP 5UTR inh inactive, Ba/F3 V617F tox inactive and BaF3 tox inactive.
Screening CCOC(=O)/C(=C\c1cccnc1)C(=O)c1cc(C(C)=O)c(Nc2ccccc2)s1 returned KLF5 inh inactive, aSyn UTR inh 83, IEC-6 cytotox inactive, APP 5UTR inh inactive, Ba/F3 V617F tox inactive and BaF3 tox inactive.
`C/C(=N\OCC(=O)Nc1ccc(F)c(F)c1F)c1cc2ccccc2o1` gave KLF5 inh inactive, aSyn UTR inh inactive, IEC-6 cytotox inactive, APP 5UTR inh inactive, Ba/F3 V617F tox inactive and BaF3 tox inactive.
`O=C(C1CC(=O)N(C2CCCC2)C1)N1CCN(c2cccc(Cl)c2)CC1` (configuration not stated) gave KLF5 inh inactive, aSyn UTR inh inactive and IEC-6 cytotox inactive.
Screening COc1ccc(OC)c2sc(N(CCCN(C)C)C(=O)c3ccc(S(=O)(=O)N4CCc5ccccc5C4)cc3)nc12 returned aSyn UTR inh 100.
CCCCN(C)CCCNC(=O)c1cn(C)c2ccc(S(=O)(=O)N(C)C3CCCCC3)cc2c1=O was read as KLF5 inh inactive, aSyn UTR inh inactive and IEC-6 cytotox inactive.
Cc1cccc(C)c1NC(=O)C(=O)NCC1CCCN1S(=O)(=O)c1ccccc1 (configuration not stated) was read as aSyn UTR inh inactive.
`COC(=O)Nc1nc2ccc(C(=O)c3cccs3)cc2[nH]1` gave aSyn UTR inh inactive.
`COc1ccc(C[C@H]2COC(=O)[C@@H]2Cc2ccc(OC3OC(CO)C(O)C(O)C3O)c(OC)c2)cc1OC` (some centres not stated) gave KLF5 inh inactive, aSyn UTR inh inactive, IEC-6 cytotox inactive, APP 5UTR inh inactive, Ba/F3 V617F tox inactive and BaF3 tox 41.
CC(C)C(NC(=O)CN(c1ccc2c(c1)OCCO2)S(=O)(=O)c1ccccc1)C(C)C was read as aSyn UTR inh inactive.
`COC(=O)Cc1c(C)c2ccc(OCc3nn[nH]n3)c(C)c2oc1=O` gave KLF5 inh inactive, aSyn UTR inh inactive, IEC-6 cytotox inactive, APP 5UTR inh inactive, Ba/F3 V617F tox inactive and BaF3 tox inactive.
Screening CC1=C/C(=N\OS(=O)(=O)c2ccccc2)C(C(C)C)=CC1=O returned KLF5 inh inactive, IEC-6 cytotox inactive, APP 5UTR inh 96, Ba/F3 V617F tox 86 and BaF3 tox 78.
`O=C(CCN1C(=O)c2ccccc2S1(=O)=O)Nc1ccc2c(c1)OCCO2` gave KLF5 inh inactive, aSyn UTR inh inactive, IEC-6 cytotox inactive, APP 5UTR inh inactive, Ba/F3 V617F tox inactive and BaF3 tox inactive.
For Cc1cc(NC(=S)NC(=O)c2ccccc2)ccc1-c1cc2ccccc2oc1=O the results were KLF5 inh inactive, aSyn UTR inh inactive, IEC-6 cytotox inactive, APP 5UTR inh 69, Ba/F3 V617F tox inactive and BaF3 tox inactive.
`OC1(c2cccc(C(F)(F)F)c2)CCN(c2ncnc3c2[nH]c2ccc(F)cc23)CC1` gave KLF5 inh inactive, IEC-6 cytotox inactive, APP 5UTR inh inactive, Ba/F3 V617F tox inactive and BaF3 tox 35.
Screening Cc1ccc2[nH]c(=O)c(C3C(C#N)=C(N)Oc4c3ccc3cccnc43)cc2c1 (configuration not stated) returned KLF5 inh inactive, aSyn UTR inh 75, IEC-6 cytotox inactive, APP 5UTR inh inactive, Ba/F3 V617F tox inactive and BaF3 tox inactive.
`COc1ccc(C)c2sc(N(CCCN(C)C)C(=O)c3ccc(S(=O)(=O)N4CCc5ccccc5C4)cc3)nc12` gave aSyn UTR inh 91.
N#C/C(=C/c1ccc(N2CCOCC2)o1)c1ccc(Br)cc1 was read as KLF5 inh inactive, aSyn UTR inh inactive, IEC-6 cytotox inactive, APP 5UTR inh inactive, Ba/F3 V617F tox 58 and BaF3 tox 62.
CCCN1C(=O)C(O)(c2c(C)[nH]c3ccccc23)c2ccccc21 (configuration not stated) was read as KLF5 inh inactive, aSyn UTR inh inactive, IEC-6 cytotox inactive, Ba/F3 V617F tox inactive and BaF3 tox inactive.
Cc1ccc2c(CC(=O)NC3CCS(=O)(=O)C3)coc2c1C (configuration not stated) was read as KLF5 inh inactive, aSyn UTR inh inactive and IEC-6 cytotox inactive.
For CC(=O)c1cccc(S(=O)(=O)NCCC(=O)O)c1 the results were KLF5 inh inactive, aSyn UTR inh inactive, IEC-6 cytotox inactive, APP 5UTR inh inactive, Ba/F3 V617F tox inactive and BaF3 tox 34.
